Experimental data: the supplement of paper PMC6555819

Test system: VDR:RXRa (NR concentration 270 nM, RXRa partner concentration 90 nM)
Assay: PBM binding z-score (relative to random genomic background probes); higher = stronger binding; sequences stand for … in GC…GCGATTGACAGCGTAGAATGAAGG
Method: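 Protein-binding microarray (Agilent 4x180K custom design, double-stranded 60-nt probes: 5' GC cap, 34-nt variable region, 24-nt constant primer region; full probe sequence given). Purified or IVT nuclear receptor:RXRα heterodimers (3:1 NR:RXRα, mostly 270:90 nM) or homodimers were incubated for 1 h in PBS with 2% milk and no ligand, then detected with Alexa488 antibodies. Fluorescence from o1-orientation probes (~5 replicates averaged) was converted to z-scores against 500 random hg19 background probes. Variable regions are seed direct-repeat (DR0–DR5) sites, all their single-nucleotide variants and half-site ablations.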

Row | Sequence | PBM binding z-score
1 | CCTGCTAGGTCATGGACAGCTAATCTACAGTATG | 1.56
2 | TCGAGTAGGTTAGGGGCAATCAGAATGGCGTCGA | 0.363
3 | CTACCAAGGTGAACTAGGTCGTTGATTACTATTC | 3.56
4 | TCATATAGGTATAAGGTGAAAGTCGGTGTGGTAA | 1.06
5 | CCTACTGGGCCATCAGTTCATTGATATCAACGTT | 1.13
6 | CGTCCAAGTTCAACTAAGGTAACGTAAAGCACGC | 4.16
7 | TAGCCTAGGTCAGATCGGGCTAGTATACGCTATA | 0.302
8 | GCTAGCAGGCCCTTTGGGTCACTCAATGACGGGC | -0.206
9 | ACAACGAGGGCAATGAGTTGATAGCACGGGTGGC | 5.13
10 | AGTCAAAGTTCGCTAGGTAACGTAAGATTCAGCT | 0.489
11 | TAGCCCAGGTCATGGGCCAGTATACCACGCGAAC | 2.64
12 | CCTAGTTGATCAGGAGGTCACACACCGGATATGA | 4.08
13 | ACTTACGGGTCAACGCGGTTATAGCACGCGTATA | 6.31
14 | ATCTATAGGTAACCAAGTTCAGTGAATGCCGAAC | 5.03
15 | TCATATAGGTAAAAGGTTAAAGTCGGTGTGGTAA | 2.73
16 | CCGAGTAGGTTATGGGGCATTCAGGCAACGGTGA | -0.0737
17 | CGTCCAAGGTCGAGGTCAGTGAAAGAGACTCGAA | 3.73
18 | CATATAGGGTCAGCTAGGCCAGAGTAGGGACGGC | 3.7
19 | ATCTCCAGGTAAGACTCAGTTCAGTGAAGAACGC | 1.05
20 | AATACAGGGTCATCGTGGGCCAGAGTACGCACAG | 5.18

Row | Sequence | PBM binding z-score
21 | CGTCCAAGGTCAGAGAGGTCAGCGAATGCCGAGT | 7.48
22 | ATCGAATGGTCGACGAGGTGAGTATACACCGTTT | 0.0601
23 | CGAACTAGGTCAGGACAGGACAGTGAAGGATGAT | 0.943
24 | CCTCGGAGGACAGAAGGTTAGAGCTGTCCGCTTT | -0.275
25 | ATATGTAGGTTACATCCGGATCATTCAGGCTATG | 0.945
26 | GCTGCTAGGTCAAGTTGGTCAGCTAACGGGTACG | 2.17
27 | TCATATAGGTAAAGGGGAAAGTCGAACGATATGA | 0.735
28 | CCTACTGGGCCAAAAAGGTCAGTGATGCCGATAA | 2.91
29 | ATAACGAGGGCAATGAGTTGATAGCACGGGTGGC | 4.89
30 | TGTCAAAGTTCAAAGGTAACGTCAGTATCCACAC | 5.11
31 | CTCGAAAAGTCGGTTGAGGTGAGTATACGGATAA | -0.065
32 | CGAACGAGGGCATGAGTTGATAACAAATGCCGAT | 1.04
33 | GATACAGGTTCAGCTAGAGGCCAGAGTATGGAAA | 2.28
34 | CAGCCTAGGTCAGGGCCAGTGTAGGAGGAACGTT | 0.257
35 | TCATATAGGTAAAGGTGAATGTCGAACGATATGA | 0.919
36 | ACAGACAGGTGAGGGAAGGTAACTCAGCTGGACG | -0.405
37 | TCATAGAGGTAAATGCTAGGTGAAAGTCCGATCT | 0.364
38 | AGCATGAGGTTATTAAGATCAGGGAATTGCGGTC | 2.36
39 | TCTTGTAGATCAGCAGGTTAAGCAAGCTGGCCAA | 0.275
40 | GGAACGAGGGCAAGTTGGTAGCAGAGTTTGATGG | 1.03
